Results published in ChEMBL document CHEMBL4513216, “Probing the Open Global Health Chemical Diversity Library for Multistage-Active Starting Points for Next-Generation Antimalarials” (ACS Infect Dis, 2020).
Out of some 69,000 compounds screened, about 8,600 (12%) showed an effect of 50% or more. For the sample, strong results were picked, then their nearest neighbours and some compounds at random.

These molecules were tested on Plasmodium berghei (assay: Screen against P. berghei liver stage (PbLuc), transformed with Luciferase, at 10uM). Conditions: tested at 10 uM.
Assay type: functional, HepG2

SMILES	INHIBITION
CCc1cc(C(=O)N2CC[C@@H](c3ccc4c(c3)OCO4)[C@H](O)C2)[nH]n1	-5.22%
CCN1CCN(S(=O)(=O)c2cc(Cl)c(Cl)cc2C)CC1	61.8%
CCOc1ccccc1CNC(=O)N(CC)C(C)c1cccnc1 (stereo not drawn)	-1.25%
O=C(O)CCCC(=O)NCC1(O)CCN(c2ccnc3cccnc23)C1 (stereo not drawn)	17.25%
CN1CCc2ncc(CNc3cc(N(C)C)ncn3)n2CC1	21.6%
CC(C)CCS(=O)(=O)N1CCCC(c2nncn2C(C)C)C1 (stereo not drawn)	44.9%
NC(=O)CN1CCCC(C(=O)N2CCC(Oc3ncccn3)CC2)C1 (stereo not drawn)	27.6%
CCn1cc(C(=O)NC2CCN(S(C)(=O)=O)CC2)c2ccccc21	2.37%
CC[C@H](C)[C@H](NC(=O)c1ccccc1-n1cnnn1)C(=O)OC	-14.2%
CCNC(=O)N1CCC(n2ccc(C(F)(F)F)n2)CC1	40.6%
CN(CC(C)(C)O)C1CCCN(Cc2noc(C3CC3)n2)C1 (stereo not drawn)	25.1%
Fc1cnc(N2CC3(CCN(CC4CC4)C3)C2)nc1	-81.2%
Cc1ccccc1CN(C)C(=O)Cn1nc(-c2ccc(F)cc2)oc1=O	56.5%
Cc1nc(COc2ccc(CNCCn3cccn3)cc2)cs1	88.5%
CNCc1cn(C2CCN(C(=O)NCc3ccco3)CC2)nn1	71.2%
Fc1cnc(N2CCC3(CC2)CN(Cc2cccs2)CCO3)nc1	60.3%
COC[C@@H]1CCCN1C(=O)CCc1c(C)nn(C)c1C	8.7%
CCN1CCC(NC(=O)Cc2csc(C(C)(C)C)n2)CC1	50.5%
CCCS(=O)(=O)NCc1cccnc1Oc1ccc(C)c(F)c1F	50.3%
CSc1ccc(Cl)c(C(=O)N2CCCC(CNS(C)(=O)=O)C2)c1 (stereo not drawn)	41.4%
CCc1nc(CN2CCC(C(=O)N(C)C)CC2)cs1	11.8%
CCCc1nc(NCC(=O)N2CCOCC2)c2c(n1)c(C)nn2CC	45.8%

SMILES	INHIBITION
Cc1ccc(CN2CCCC(c3cncc(C)n3)C2)cn1 (stereo not drawn)	-6.3%
O=C(NCCNC(=O)C1Cc2cc(F)ccc2O1)C1CCCCC1 (stereo not drawn)	-0.529%
COCC(=O)N1CCC2(CCC2N(C)Cc2ccco2)CC1 (stereo not drawn)	-28.2%
CC(C)n1ncc2cc(NC(=O)N3CCC(CO)CC3)cnc21	29.7%
O=C(CSc1nnc(N2CCNCC2)s1)Nc1ccccc1	59.2%
COc1ccc(CNCc2cc(Br)c3c(c2)OCO3)cc1	74.7%
Cc1nccn1CCC1CCN(C(=O)C2CC3(CCNCC3)CN2)CC1 (stereo not drawn)	33.9%
CCOC(=O)[C@]12CCCN(Cc3nccs3)C[C@H]1CN(CCOC)C2	-14.4%
CCc1cc(N(C)Cc2ccncn2)n2nccc2n1	10.4%
CCc1nncn1CCNC(=O)N1CCN(Cc2ccccc2)CC1	35.3%
CC(C)(C)c1nc(CC(=O)Nc2cnccc2O)cs1	52.5%
CC(=O)N1CCC(NC(=O)Cc2csc(C(C)(C)C)n2)CC1	5.91%
Cc1ccc(F)c2c1CCCN2Cc1cc(=O)n(C)c(=O)n1C	38.8%
COc1cc(-c2nc3c([nH]2)CCCNC3=O)cc(OC)c1OC	-34.8%
CC[C@H](C)[C@@H](CO)NC(C)Cc1ccc(C)cc1 (stereo partly drawn)	41.7%
CCOC(=O)[C@]12CCCN(Cc3cccs3)C[C@H]1CN(C(C)C)C2	64.3%
CC(NCCCC#N)c1ccc(S(C)(=O)=O)c(F)c1 (stereo not drawn)	19.1%
C1CN(CC2CCOCC2)Cc2c(COCC3CC3)nnn2C1	8.03%
Cc1cccc(CN2CC3(CCN(C(N)=O)CC3)OCC2=O)n1	7.53%
c1ccc(OCCCNCCn2cccn2)cc1	38.7%
CC(C)(C)c1cccc(OCC(=O)NS(=O)(=O)c2cccnc2)c1	0.1%
CSCC(=O)N1CCCCC1Cn1cc(C)cn1 (stereo not drawn)	-5.25%

SMILES	INHIBITION
NC(=O)NC(=O)CNc1cccc(C(=O)c2ccccc2)c1	0.0459%
O=C(CSc1nnc(N2CCOCC2)s1)NC(=O)Nc1ccccc1	-1%
Cc1nc(-c2ccc(Cl)s2)sc1C(=O)NC(C)(C)C(N)=O	-39.95%
CCCOc1cccc(-c2nc3c([nH]2)CCNC3)c1	13.7%
CSCC[C@H](NC(C)=O)c1nc(CC(C)C)n[nH]1	-24.7%
CC(C)N1CCC(c2cnc(-c3cn[nH]c3)cn2)CC1	20.5535%
CC(C)CS(=O)(=O)CC(=O)N1CCCC1c1noc(C2CC2)n1 (stereo not drawn)	29%
CCc1nc(CCNC(=O)C2CCOC2)sc1C (stereo not drawn)	56.8%
COc1ccc(C)cc1-n1c(COC(C)C)n[nH]c1=O	72.3%
CCN(Cc1ccc(F)c(F)c1)Cc1nc2c(cnn2C)c(=O)[nH]1	-57.4%
c1nc(N2CCCCC2Cn2cncn2)c2ccsc2n1 (stereo not drawn)	45.8%
COc1ccc(Cl)cc1CCNC(=O)NCc1cnn(C)c1C	-9.35%
COCc1cc(NCc2ccccc2-n2cncn2)ncn1	15.7%
CN(Cc1ccccc1Br)C(=O)Cn1nc(-c2ccc(F)cc2)oc1=O	26.8%
COCC(=O)N1CCC(=O)N(C2CCCC2)Cc2cc(F)ccc21	-13.3%
CCN(C(=O)NCc1ccccc1OC(F)F)C(C)c1cccnc1 (stereo not drawn)	50.1%
Cc1nc(C2CCCNC2)cc(N2CCc3nc(N)sc3C2)n1 (stereo not drawn)	53.6%
COCCC1(C(=O)O)CCCN(CCOCc2ccccc2)C1 (stereo not drawn)	27.9%
COCCCC1(C(=O)O)CCCN(Cc2ccccc2C)C1 (stereo not drawn)	14.9%
CCCS(=O)(=O)N1CC(=O)N(CCCc2ccccc2)CC(O)C1 (stereo not drawn)	48.7%
CC1(C)CN(C(=O)Nc2cc(C(F)(F)F)c[nH]c2=O)CCO1	4.97%
Cc1nn(-c2ccccc2)c2c1C(c1ccc(C(=O)O)cc1)CC(=O)N2 (stereo not drawn)	32.7%

SMILES	INHIBITION
Cn1[nH]c(C2CCCN(C(=O)CO)C2)cc1=O (stereo not drawn)	29%
Cc1cnn(CC(C)NCc2ccc(OCc3noc(C)n3)cc2)c1 (stereo not drawn)	-79.3%
Cc1ccc(C2CN(CCCS(=O)(=O)C(C)C)CCO2)c(C)c1 (stereo not drawn)	-20.3%
COC[C@]1(O)CCN(c2cc(OC)ncn2)CC1(C)C	-31.7%
c1ccc(OCc2noc(CN3CCC(N4CCSCC4)CC3)n2)cc1	79.5%
CCOC(=O)c1nc(CC(=O)Nc2ccc3cc[nH]c3c2)no1	3.19%
COC1CCCOC12CCN(C(=O)NCc1ccco1)CC2 (stereo not drawn)	4.52%
CCNc1nc(-c2cccnc2)c(-c2ccnc(N3CCOCC3)n2)s1	39.7%
CC(=O)NCCNc1nccc(CCC(F)(F)F)n1	-41.8%
CN(Cc1ccc(F)cc1)C(=O)Cn1nc(-c2ccc(F)cc2)oc1=O	1.58%
O=C(O)[C@@H]1CN(C(=O)CCCc2ccc(F)cc2)C[C@H]1C1CC1	-14.2%
CN(C)C(=O)COCC1CN(C2CCC2)Cc2ncn(C)c21 (stereo not drawn)	-19.1%
CNC(=O)C1CCN(c2cc(C3CCNCC3)nc(C)n2)C1 (stereo not drawn)	26.4%
Cc1cnn(CC2CCCN2c2ncnc3ccccc23)c1 (stereo not drawn)	75.9%
CC(C)c1ccc(NC2CCCN(Cc3ccncc3)C2)cc1 (stereo not drawn)	70.3%
CN1CCC(NC(=O)Cc2csc(C(C)(C)C)n2)CC1	47.2%
CCCC(C)CS(=O)(=O)NCc1cccnc1OC (stereo not drawn)	1.94%
Cc1ccccc1S(=O)(=O)N1CCc2c(ncnc2N(C)C)C1	66.1%
CCOCCOC(C)C(=O)Nc1ccc2ccn(CC(=O)NC)c2c1 (stereo not drawn)	13.9%
COCCN(C)CC(=O)N1CCCC2(CCC(=O)N(CC3CC3)C2)C1 (stereo not drawn)	29.4%
CCOC(=O)C1CCN(Cc2csc(C(C)(C)C)n2)CC1	-13.3%
C=c1cc(C)oc1=C1NC(c2c(C)ncc3c2CCNC3)=NO1	49%

SMILES	INHIBITION
Cc1nc(CN2CCCC2c2c(C)nn(C)c2Cl)oc1C (stereo not drawn)	18.2%
COc1cc(CNCC(O)c2ccccc2)cc2c1OCO2 (stereo not drawn)	-54.6%
CCOC1COC2(CCN(Cc3ccc4c(c3)OCO4)CC2)C1 (stereo not drawn)	24.9%
Cc1nccc(C(=O)N2CCCC2c2c(C)nn(C)c2C)n1 (stereo not drawn)	7.08%
CCOC(=O)c1sc2ccsc2c1CNC(=O)CCOC	61.6%
COc1ccc(C(=O)C2CCCN(CCc3ccccc3)C2)c(OC)c1 (stereo not drawn)	71.3%
O=C(c1nn(-c2ccccc2F)cc1O)N1CCCSCC1	-21.7%
CC1CCCN(c2nccn3c(=O)[nH]nc23)C1 (stereo not drawn)	17.6%
OCCN1CCC(c2cncc(-c3cccc(Cl)c3)n2)CC1	23.2%
CNc1nc(C(=O)N2C[C@@H]3CC[C@H]2CN(S(C)(=O)=O)C3)cs1	7.1%
O=C(COc1coc(CN2CCOCC2)cc1=O)Nc1ccccc1F	-0.532%
CN(Cc1coc(-c2ccccc2)n1)C1CCCN(c2cccnn2)C1 (stereo not drawn)	24%
COCCn1cc(CC(=O)Nc2nc3c(s2)CCC3)c2ccccc21	-51.3%
Fc1cc(CN2CCCC2Cn2cncn2)c2ncccc2c1 (stereo not drawn)	11.8%
COCCN1CCN(CCCS(=O)(=O)N(C)C)CC1C (stereo not drawn)	66.7%
N#Cc1ccc(N2CCCC2Cn2cccn2)nc1 (stereo not drawn)	-155%
COCC1CN(C(=O)Nc2cc(Cl)ccc2F)CCO1 (stereo not drawn)	8.13%
CCOc1ccc(Br)cc1C1CCCN1 (stereo not drawn)	16.8%
Fc1ccc(CNCc2cc(Br)c3c(c2)OCO3)cc1	78%
CCCn1cnc(NC(=O)NCC2CCS(=O)(=O)C2)n1 (stereo not drawn)	42.6%
